Common to all, as to assay: qHTS profiling for inhibitors of Plasmodium falciparum proliferation (AID 504749); note: nearly all actives have a fitted effect of over 60% in size
Common to all, as to settings: P. falciparum in erythrocytes, SYBR Green DNA, 72 h; series mostly up to 28.7 µM

For test [1], the system named is CP247. In short, it runs like this: (§1)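 P. falciparum-infected erythrocytes (0.3% parasitemia, 2.5% hematocrit final) were exposed to compounds for 72 h at 37 C in 5% CO2, then lysed with SYBR Green buffer overnight at room temperature; parasite DNA fluorescence was normalized to artemisinin and DMSO controls.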
Test [2] has as its system CP260. In short, it runs like this: as §1
In test [3] the test system is CP262. In short, it runs like this:
as §1

Test [4] deals with CP250. Put shortly:
as §1

Test [5] has as its system CP266. In short, it runs like this: as §1
The test system of test [6] is CP238. Put shortly:
as §1

Test [7] deals with CP252. Put shortly: as §1
The test system of test [8] is CP256. Put shortly: as §1
The subject of test [9] is CP265. Put shortly:
as §1

The subject of test [10] is CP237. In short, it runs like this:
as §1

Results filed as inconclusive are left out. Activity calls are given as the source filed them. Calls come from the whole dose curve; as a rule, active = well fitted inhibition curve with a large enough effect; inconclusive = small, poorly fitted or top-dose-only effect; inactive = flat fitted curve, though single readings scatter.
Potency is the fitted concentration of half-maximal effect.

As for `Oc1ccc(C(O)CNCCCCCCNCC(O)c2ccc(O)c(O)c2)cc1O` (stereo not drawn), the Potency is 11.2 µM (active) in test [1] and 7.94 µM (active) in test [2]. Moreover, the Potency entry in test [3] was “inactive”.
In the case of `Cc1c(O)cccc1C(=O)N[C@@H](CSc1ccccc1)[C@H](O)CN1C[C@H]2CCCC[C@H]2C[C@H]1C(=O)NC(C)(C)C`, the Potency entry in [4], in test [3] and in test [5] was “inactive” in each case.
Turning to `Cc1cc(O)cc2c1O[C@](C)(CCC[C@H](C)CCC[C@H](C)CCCC(C)C)CC2`, the Potency result in [6], in test [1], in test [4], in [7], in test [8] and in [2] was “inactive” throughout. In addition, the Potency entry in test [3], in test [9] and in test [5] was “inactive” in each case.
`[Cl][In]([Cl])[Cl]`: the Potency result in [6], in [7] and in test [3] was “inactive” each time.
On to `OCCN1CCN(CCCN2c3ccccc3Sc3ccc(Cl)cc32)CC1`, for which the Potency was 2.51 µM (active) in [1]; 3.55 µM (active) in [7]; 3.98 µM (active) in test [8]; 3.16 µM (active) in test [2]; 3.55 µM (active) in [9]. In [5], the Potency result was “inactive”.
Turning to `CC(=O)NC(Cc1ccccc1)C(=O)O` (stereo not drawn), the Potency result in [10], in test [6], in test [4], in [7], in test [8] and in [2] was “inactive” throughout. In addition, the Potency result in test [3], in test [9] and in test [5] was “inactive” each time.
For the compound `CN(C)CCN(Cc1ccccc1)c1ccccn1`, the Potency in [10] is 5.01 µM (active). Moreover, the Potency result in [1], in test [4], in [8], in test [3] and in test [5] was “inactive” in each case.
On to `Cc1ccc2nc(N)[nH]c(=O)c2c1Sc1ccncc1`, for which the Potency in test [4] is 2.24 µM (active); in [7], 1.58 µM (active); in test [8], 10 µM (active); in test [2], 11.2 µM (active); in test [9], 10 µM (active). For the same compound, in test [5], the Potency result is “inactive”.
Regarding `COc1ccc2[nH]c(S(=O)Cc3ncc(C)c(OC)c3C)nc2n1` (stereo not drawn), the Potency in test [1] was 11.2 µM (active). In [3], the Potency entry is “inactive”.
Regarding `O=S(=O)(O)NC1CCCCC1`, the Potency result in test [10], in test [6], in test [1], in test [7], in test [8] and in test [2] was “inactive” throughout. Moreover, the Potency entry in test [3], in [9] and in [5] was “inactive” each time.
`CN1CCCCC1CCN1c2ccccc2Sc2ccc(S(C)=O)cc21` (stereo not drawn): the Potency result in test [1], in test [7], in [3] and in test [5] was “inactive” each time.
Turning to `CSc1ccc2c(c1)N(CCC1CCCCN1C)c1ccccc1S2` (stereo not drawn), the Potency in test [10] was 10 µM (active); in test [2] it was 7.94 µM (active). Also, in test [5], the Potency entry was “inactive”.
In the case of `CN1CCC[C@@H]1Cc1c[nH]c2ccc(CCS(=O)(=O)c3ccccc3)cc12`, the Potency result in [7], in test [3] and in test [5] was “inactive” in each case.
For the compound `CN(C)CCCN1c2ccccc2Sc2ccc(Cl)cc21`, the Potency entry in test [1], in test [8], in [3] and in [5] was “inactive” in each case.
As for `C[C@]12C[C@H](O)[C@H]3[C@@H](CCC4=CC(=O)CC[C@@]43C)[C@@H]1CC[C@@H]2C(=O)CO`, the Potency result in [10], in [2], in test [3] and in test [5] was “inactive” each time.
Take `CC(CN1c2ccccc2Sc2ccccc21)N(C)C` (stereo not drawn): the Potency entry in [6], in test [1], in test [4], in test [7], in test [8] and in test [3] was “inactive” in each case. Moreover, the Potency entry in test [5] is “inactive”.
For `OCc1cc(C(O)CNCCCCCCOCCCCc2ccccc2)ccc1O` (stereo not drawn), the Potency entry in test [6], in test [1], in test [4], in test [7], in test [9] and in test [5] was “inactive” in each case.
As for `COC(=O)C1=C(C)NC(C)=C(C(=O)OC)C1c1ccccc1[N+](=O)[O-]`, the Potency result in [10], in test [6], in test [7], in test [8], in test [3] and in [9] was “inactive” each time. The Potency entry in test [5] is “inactive”.
For the compound `CCOc1nc2cccc(C(=O)O)c2n1Cc1ccc(-c2ccccc2-c2nn[nH]n2)cc1`, the Potency result in test [10], in test [6], in test [1], in test [4], in test [8] and in test [2] was “inactive” each time. In addition, the Potency entry in test [3], in test [9] and in [5] was “inactive” in each case.
For `CSc1ccc2c(c1)C(N1CCN(C)CC1)Cc1ccccc1S2` (stereo not drawn), the Potency entry in [4], in test [8], in test [3], in test [9] and in test [5] was “inactive” each time. Also, the Potency in [2] is 10 µM (active).
In the case of `NC(=O)N/N=C/c1ccc([N+](=O)[O-])o1`, the Potency in test [10] is 10 µM (active); in test [2], 10 µM (active); in [9], 8.91 µM (active). Besides, in test [5], the Potency result is “inactive”.

The values above are taken from PubChem BioAssay (NCATS).
